# How the values were obtained:
# Experiment in all cases: DAPPL (digital affinity profiling via proximity ligation, sequencing); 10 mM Tris-HCl pH 7.5, 50 mM NaCl, 1 mM DTT, 4% glycerol, room temperature, 30 min; GST-TFs on glutathione beads, 16-mer random dsDNA library, 0.1% formaldehyde crosslink after washing; high values mean tight binding
# Conditions in all cases: protein: recombinant; tags: N-terminal GST; dsDNA, one strand shown
# FLI1 = target: T1, FLI1 (Homo sapiens, UniProt Q01543 1-452)
# T1 sequence: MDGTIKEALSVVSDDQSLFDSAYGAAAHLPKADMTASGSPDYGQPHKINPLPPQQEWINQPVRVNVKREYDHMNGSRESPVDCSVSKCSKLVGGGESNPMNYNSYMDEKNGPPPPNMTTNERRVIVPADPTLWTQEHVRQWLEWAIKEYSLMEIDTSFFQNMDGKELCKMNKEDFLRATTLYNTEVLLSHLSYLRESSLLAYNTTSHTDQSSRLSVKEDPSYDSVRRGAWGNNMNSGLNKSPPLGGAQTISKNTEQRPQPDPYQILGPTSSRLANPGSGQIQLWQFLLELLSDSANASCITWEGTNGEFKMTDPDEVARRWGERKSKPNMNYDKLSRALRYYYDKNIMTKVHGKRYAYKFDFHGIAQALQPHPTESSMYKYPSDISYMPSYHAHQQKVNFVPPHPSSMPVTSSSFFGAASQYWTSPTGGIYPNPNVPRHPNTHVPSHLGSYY
# Outline: (§1)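 Binding signal is given per hexamer as its read frequency for a factor divided by its frequency in the tag-only sample. GST-fused human transcription factors were expressed in yeast, captured on glutathione beads, barcoded with DNA and pooled with that sample, then incubated with 200 nmole of a 16-mer random double-stranded DNA library in Tris/NaCl/DTT/glycerol buffer for 30 min at room temperature. The pools were then washed, crosslinked, proximity-ligated, amplified by PCR and sequenced on an Illumina NextSeq500.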
# ELK1 = target: T2, ELK1 (Homo sapiens, UniProt P19419 1-428)
# T2 sequence: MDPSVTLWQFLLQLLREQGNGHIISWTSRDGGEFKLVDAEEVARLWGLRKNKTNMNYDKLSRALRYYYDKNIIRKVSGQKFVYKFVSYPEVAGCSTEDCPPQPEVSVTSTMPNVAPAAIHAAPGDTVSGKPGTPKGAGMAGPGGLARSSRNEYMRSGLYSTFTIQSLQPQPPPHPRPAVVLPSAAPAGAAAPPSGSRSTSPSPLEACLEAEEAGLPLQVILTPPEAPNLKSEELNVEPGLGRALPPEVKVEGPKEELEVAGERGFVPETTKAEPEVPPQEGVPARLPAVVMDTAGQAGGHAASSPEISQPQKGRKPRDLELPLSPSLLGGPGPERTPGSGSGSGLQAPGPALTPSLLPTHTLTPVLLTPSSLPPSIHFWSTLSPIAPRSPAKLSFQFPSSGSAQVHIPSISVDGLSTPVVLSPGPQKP
# Outline: as §1
# GABPA = target: T3, GABPA (Homo sapiens, UniProt Q06546 1-454)
# T3 sequence: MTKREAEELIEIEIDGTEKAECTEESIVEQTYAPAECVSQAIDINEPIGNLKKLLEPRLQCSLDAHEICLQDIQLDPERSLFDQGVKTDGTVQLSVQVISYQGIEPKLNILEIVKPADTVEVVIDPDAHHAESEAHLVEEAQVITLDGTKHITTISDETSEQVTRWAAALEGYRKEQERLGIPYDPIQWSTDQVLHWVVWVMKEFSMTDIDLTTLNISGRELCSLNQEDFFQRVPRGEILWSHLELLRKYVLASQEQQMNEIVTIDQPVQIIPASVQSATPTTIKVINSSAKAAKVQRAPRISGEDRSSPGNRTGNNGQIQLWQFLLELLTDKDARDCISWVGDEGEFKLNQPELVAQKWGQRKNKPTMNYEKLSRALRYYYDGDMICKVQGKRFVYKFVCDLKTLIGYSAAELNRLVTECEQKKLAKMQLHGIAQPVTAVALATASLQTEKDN
# Outline: as §1
# ELF1 = ELF1 (Homo sapiens, UniProt P32519 1-619)
# Sequence of ELF1 (P32519 whole entry): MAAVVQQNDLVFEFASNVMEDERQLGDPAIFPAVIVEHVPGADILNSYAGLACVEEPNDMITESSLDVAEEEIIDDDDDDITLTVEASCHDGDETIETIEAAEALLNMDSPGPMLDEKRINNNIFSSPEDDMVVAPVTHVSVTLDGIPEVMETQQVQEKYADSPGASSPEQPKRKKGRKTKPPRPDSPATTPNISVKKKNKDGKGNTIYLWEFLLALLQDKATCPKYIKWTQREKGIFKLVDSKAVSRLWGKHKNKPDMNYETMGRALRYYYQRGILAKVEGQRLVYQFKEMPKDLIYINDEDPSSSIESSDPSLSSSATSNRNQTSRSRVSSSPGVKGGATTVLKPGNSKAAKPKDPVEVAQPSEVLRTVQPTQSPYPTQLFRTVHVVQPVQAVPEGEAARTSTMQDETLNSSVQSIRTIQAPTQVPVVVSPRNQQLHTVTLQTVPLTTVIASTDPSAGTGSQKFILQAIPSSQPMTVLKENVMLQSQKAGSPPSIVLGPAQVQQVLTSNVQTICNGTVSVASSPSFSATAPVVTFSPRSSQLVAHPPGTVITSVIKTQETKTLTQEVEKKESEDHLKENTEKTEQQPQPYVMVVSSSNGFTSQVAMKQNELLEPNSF
# Outline: as §1
# EHF = target: T4, EHF (Homo sapiens, UniProt Q9NZC4 1-300)
# T4 sequence: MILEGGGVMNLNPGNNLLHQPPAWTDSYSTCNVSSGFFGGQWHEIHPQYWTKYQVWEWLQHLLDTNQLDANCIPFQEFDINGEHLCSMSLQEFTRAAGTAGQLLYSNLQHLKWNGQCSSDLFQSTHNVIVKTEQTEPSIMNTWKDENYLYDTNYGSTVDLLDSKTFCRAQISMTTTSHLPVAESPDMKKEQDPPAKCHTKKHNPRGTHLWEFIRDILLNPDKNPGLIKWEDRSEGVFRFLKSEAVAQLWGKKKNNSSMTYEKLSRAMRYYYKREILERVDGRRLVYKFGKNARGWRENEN
# Outline: as §1
# SPI1 = SPI1 (Homo sapiens, UniProt P17947 1-270)
# Outline: as §1
# ELK3 = target: T5, ELK3 (Homo sapiens, UniProt P41970 1-407)
# T5 sequence: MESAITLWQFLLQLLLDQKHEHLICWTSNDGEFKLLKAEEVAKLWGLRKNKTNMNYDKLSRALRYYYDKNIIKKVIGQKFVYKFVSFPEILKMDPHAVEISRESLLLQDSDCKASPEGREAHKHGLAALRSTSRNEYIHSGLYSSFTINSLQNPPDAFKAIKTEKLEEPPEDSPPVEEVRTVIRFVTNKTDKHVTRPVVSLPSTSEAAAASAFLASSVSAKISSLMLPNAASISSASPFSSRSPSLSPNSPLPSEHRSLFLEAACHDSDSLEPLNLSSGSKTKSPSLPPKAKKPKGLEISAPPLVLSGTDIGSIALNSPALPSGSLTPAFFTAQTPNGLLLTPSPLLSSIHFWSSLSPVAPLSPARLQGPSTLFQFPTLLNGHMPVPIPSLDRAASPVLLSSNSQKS
# Outline: as §1
# FEV = target: T6, FEV (Homo sapiens, UniProt Q99581 1-238)
# T6 sequence: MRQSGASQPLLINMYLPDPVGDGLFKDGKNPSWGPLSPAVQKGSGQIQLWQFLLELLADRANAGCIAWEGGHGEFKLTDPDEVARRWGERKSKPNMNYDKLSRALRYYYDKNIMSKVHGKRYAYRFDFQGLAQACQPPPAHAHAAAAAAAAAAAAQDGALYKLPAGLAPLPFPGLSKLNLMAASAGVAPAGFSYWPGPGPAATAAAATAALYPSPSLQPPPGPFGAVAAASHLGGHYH
# Outline: as §1
# ETV5 = ETV5 (Homo sapiens, UniProt P41161 1-510)
# Sequence of ETV5 (P41161 whole entry): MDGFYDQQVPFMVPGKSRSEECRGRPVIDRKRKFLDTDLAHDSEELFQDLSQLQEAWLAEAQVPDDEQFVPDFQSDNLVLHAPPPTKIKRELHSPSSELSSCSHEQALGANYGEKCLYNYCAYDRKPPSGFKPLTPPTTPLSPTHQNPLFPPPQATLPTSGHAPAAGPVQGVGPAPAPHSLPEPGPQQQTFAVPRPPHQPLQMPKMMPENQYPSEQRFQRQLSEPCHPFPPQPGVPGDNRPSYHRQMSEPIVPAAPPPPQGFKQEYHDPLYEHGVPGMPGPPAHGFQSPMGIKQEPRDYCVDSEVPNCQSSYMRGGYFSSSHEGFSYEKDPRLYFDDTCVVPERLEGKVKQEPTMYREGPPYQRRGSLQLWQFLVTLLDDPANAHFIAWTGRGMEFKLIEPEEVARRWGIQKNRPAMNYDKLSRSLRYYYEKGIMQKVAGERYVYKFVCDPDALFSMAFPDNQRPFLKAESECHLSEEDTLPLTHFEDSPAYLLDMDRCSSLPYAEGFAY
# Outline: as §1
# SPIC = target: T7, SPIC (Homo sapiens, UniProt Q8N5J4 1-248)
# T7 sequence: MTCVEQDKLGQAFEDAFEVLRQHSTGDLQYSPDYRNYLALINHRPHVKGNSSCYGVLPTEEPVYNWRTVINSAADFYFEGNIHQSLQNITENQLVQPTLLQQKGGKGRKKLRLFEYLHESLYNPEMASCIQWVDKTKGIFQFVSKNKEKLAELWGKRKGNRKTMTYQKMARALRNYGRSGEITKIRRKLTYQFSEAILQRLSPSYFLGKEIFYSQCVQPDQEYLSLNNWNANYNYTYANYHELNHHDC
# Outline: as §1
# ELF4 = ELF4 (Homo sapiens, UniProt Q99607 1-663)
# Sequence of ELF4 (Q99607 whole entry): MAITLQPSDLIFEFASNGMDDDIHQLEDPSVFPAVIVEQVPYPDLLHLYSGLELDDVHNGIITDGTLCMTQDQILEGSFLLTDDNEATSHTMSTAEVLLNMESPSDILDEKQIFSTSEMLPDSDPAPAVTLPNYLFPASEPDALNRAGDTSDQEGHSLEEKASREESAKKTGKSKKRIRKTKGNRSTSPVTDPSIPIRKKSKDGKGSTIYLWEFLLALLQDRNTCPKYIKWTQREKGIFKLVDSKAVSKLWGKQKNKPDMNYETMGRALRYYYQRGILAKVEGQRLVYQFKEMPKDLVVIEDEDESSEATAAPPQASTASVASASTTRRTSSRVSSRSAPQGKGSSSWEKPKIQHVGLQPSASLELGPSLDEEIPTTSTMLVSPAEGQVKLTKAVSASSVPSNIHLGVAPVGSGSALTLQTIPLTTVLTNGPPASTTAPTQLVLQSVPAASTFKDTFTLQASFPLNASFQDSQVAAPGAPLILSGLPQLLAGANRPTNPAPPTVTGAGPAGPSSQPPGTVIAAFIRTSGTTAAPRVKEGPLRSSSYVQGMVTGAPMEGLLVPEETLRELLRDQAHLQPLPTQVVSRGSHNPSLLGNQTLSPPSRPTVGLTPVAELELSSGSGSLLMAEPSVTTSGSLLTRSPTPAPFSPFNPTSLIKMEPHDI
# Outline: as §1
# ETV1 = ETV1 (Homo sapiens, UniProt P50549 1-477)
# Sequence of ETV1 (P50549 whole entry): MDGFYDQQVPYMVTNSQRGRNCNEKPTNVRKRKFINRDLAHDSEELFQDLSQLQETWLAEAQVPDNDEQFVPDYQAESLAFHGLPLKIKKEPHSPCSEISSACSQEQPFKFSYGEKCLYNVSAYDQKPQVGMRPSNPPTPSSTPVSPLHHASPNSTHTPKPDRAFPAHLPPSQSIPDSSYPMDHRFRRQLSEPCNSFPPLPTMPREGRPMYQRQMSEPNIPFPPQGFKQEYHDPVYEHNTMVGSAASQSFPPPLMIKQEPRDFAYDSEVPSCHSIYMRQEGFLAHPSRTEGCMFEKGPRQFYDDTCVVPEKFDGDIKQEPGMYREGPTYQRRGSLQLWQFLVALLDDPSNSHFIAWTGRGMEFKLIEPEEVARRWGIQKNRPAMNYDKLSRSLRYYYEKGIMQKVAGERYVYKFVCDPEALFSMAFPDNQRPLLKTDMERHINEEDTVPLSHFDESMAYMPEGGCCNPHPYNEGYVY
# Outline: as §1
# ERF = target: T8, ERF (Homo sapiens, UniProt P50548 1-548)
# T8 sequence: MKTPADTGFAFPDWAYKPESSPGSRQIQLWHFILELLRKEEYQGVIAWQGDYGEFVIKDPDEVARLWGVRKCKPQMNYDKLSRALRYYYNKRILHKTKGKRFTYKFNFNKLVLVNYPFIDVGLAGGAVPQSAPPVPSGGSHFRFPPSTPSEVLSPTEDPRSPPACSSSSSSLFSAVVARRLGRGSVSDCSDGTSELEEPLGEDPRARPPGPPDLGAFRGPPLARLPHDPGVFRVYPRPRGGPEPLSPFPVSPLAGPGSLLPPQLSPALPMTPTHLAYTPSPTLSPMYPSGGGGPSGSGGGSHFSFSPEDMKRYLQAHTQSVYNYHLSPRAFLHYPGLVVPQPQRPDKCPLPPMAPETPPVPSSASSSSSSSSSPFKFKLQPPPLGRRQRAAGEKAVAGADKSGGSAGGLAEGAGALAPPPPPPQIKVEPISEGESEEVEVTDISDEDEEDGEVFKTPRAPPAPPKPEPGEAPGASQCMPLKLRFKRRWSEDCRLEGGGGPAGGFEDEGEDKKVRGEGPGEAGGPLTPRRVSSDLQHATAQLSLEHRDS
# Outline: as §1
# ETV3L = target: T9, ETV3L (Homo sapiens, UniProt Q6ZN32 1-361)
# T9 sequence: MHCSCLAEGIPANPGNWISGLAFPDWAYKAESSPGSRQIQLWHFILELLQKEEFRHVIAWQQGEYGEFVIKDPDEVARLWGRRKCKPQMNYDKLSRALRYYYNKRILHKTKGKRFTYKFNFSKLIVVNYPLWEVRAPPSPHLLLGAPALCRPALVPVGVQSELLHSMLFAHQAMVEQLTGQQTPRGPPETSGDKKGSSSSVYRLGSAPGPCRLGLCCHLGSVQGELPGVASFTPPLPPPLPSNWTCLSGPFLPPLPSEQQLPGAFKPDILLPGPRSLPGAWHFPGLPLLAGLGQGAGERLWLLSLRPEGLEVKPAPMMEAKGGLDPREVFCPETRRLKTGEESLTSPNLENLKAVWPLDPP
# Outline: as §1
# ETS2 = target: T10, ETS2 (Homo sapiens, UniProt P15036 1-469)
# T10 sequence: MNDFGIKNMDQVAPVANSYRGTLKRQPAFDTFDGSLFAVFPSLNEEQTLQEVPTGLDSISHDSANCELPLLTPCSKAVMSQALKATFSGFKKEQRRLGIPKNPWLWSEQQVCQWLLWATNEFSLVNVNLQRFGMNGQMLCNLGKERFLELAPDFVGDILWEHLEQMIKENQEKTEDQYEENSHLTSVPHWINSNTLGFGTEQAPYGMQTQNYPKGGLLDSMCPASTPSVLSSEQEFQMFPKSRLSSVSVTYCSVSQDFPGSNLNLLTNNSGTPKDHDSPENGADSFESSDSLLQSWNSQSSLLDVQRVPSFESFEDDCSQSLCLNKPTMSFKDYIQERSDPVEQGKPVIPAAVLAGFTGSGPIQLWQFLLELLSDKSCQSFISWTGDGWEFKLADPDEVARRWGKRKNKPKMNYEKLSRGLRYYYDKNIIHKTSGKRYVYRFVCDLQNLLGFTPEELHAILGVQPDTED
# Outline: as §1
# ETV3 = target: T11, ETV3 (Homo sapiens, UniProt P41162-2 1-143)
# T11 sequence: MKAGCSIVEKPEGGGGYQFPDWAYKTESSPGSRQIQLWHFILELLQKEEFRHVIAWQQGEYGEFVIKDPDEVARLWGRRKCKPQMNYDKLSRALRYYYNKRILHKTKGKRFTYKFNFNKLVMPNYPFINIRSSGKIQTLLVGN
# Outline: as §1
# ETV6 = ETV6 (Homo sapiens, UniProt P41212 1-452)
# Sequence of ETV6 (P41212 whole entry): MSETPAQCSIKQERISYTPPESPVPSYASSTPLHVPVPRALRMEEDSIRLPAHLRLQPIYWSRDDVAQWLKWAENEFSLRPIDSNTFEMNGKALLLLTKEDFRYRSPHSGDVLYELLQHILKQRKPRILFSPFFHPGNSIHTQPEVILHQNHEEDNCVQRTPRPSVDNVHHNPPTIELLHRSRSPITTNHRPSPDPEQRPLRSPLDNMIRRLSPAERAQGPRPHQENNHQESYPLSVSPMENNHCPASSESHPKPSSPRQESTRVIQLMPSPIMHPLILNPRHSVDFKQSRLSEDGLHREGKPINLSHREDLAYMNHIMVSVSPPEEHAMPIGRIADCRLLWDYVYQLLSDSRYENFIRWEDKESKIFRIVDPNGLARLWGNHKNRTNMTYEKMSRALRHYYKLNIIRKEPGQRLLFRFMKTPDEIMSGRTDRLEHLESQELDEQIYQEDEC
# Outline: as §1
sequence,measurement,setting,value
TGCGGC,binding signal,FLI1,"1.06 fold enrichment (6-mer frequency, TF over GST control)"
same,binding signal,ELK1,"1.04 fold enrichment (6-mer frequency, TF over GST control)"
same,binding signal,GABPA,"1.09 fold enrichment (6-mer frequency, TF over GST control)"
same,binding signal,ELF1,"1.05 fold enrichment (6-mer frequency, TF over GST control)"
same,binding signal,EHF,"1.07 fold enrichment (6-mer frequency, TF over GST control)"
same,binding signal,SPI1,"1.11 fold enrichment (6-mer frequency, TF over GST control)"
same,binding signal,ELK3,"1.01 fold enrichment (6-mer frequency, TF over GST control)"
same,binding signal,FEV,"1.02 fold enrichment (6-mer frequency, TF over GST control)"
same,binding signal,ETV5,"1.06 fold enrichment (6-mer frequency, TF over GST control)"
same,binding signal,SPIC,"1.19 fold enrichment (6-mer frequency, TF over GST control)"
same,binding signal,ELF4,"1.13 fold enrichment (6-mer frequency, TF over GST control)"
same,binding signal,ETV1,"1.08 fold enrichment (6-mer frequency, TF over GST control)"
same,binding signal,ERF,"1.14 fold enrichment (6-mer frequency, TF over GST control)"
same,binding signal,ETV3L,"1.03 fold enrichment (6-mer frequency, TF over GST control)"
same,binding signal,ETS2,"1.05 fold enrichment (6-mer frequency, TF over GST control)"
same,binding signal,ETV3,"1.03 fold enrichment (6-mer frequency, TF over GST control)"
same,binding signal,ETV6,"1 fold enrichment (6-mer frequency, TF over GST control)"

# From publication PMC7862700, “An all-to-all approach to the identification of sequence-specific readers for epigenetic DNA modifications on cytosine”
